A selection: hits, their analogues and other compounds. The true share with any hit is near 5.7%.
AHR act: human AHR activation | P35869 | AHR-responsive luciferase reporter cells, luminescence | activation, % at 5 µM | actives 2.5% (n = 320,000) | AID 2796; in the data active = activation above about 47%
hcDAF-12 act: activates DAF-12 receptor from parasite H. contortus. HEK293 hcDAF-12 lit1-tk-luc reporter, luminescence; 0% DMSO, 100% Δ7-dafachronic acid. activation, % at 6.8 µM. actives 1.4% (n = 370,000);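 active = activation above the mean of all tested compounds plus 3 SD, cut at about 5.5% in these data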
DAX1 inh-1: inhibitors of DAX1 repression of SF-1 activated StAR promoter | actives 1.1% (n = 370,000) | HEK293T StAR-luciferase reporter, SF-1/DAX-1 repression relief | inhibition, % at 6.8 µM;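 active = inhibition above the mean over all tested compounds plus 3 SD, cut at about 3.6% in these data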;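 note: higher inhibition means more luminescence from relief of DAX-1 repression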
ssDAF-12 act: activators of S. stercoralis DAF-12 nuclear receptor | activation, % at 6.8 µM | HEK293 ssDAF-12/GRIP1 lit1-tk-luc reporter, luminescence; % of 3 µM dafachronic acid response | actives 1% (n = 370,000);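 active = activation above the mean over all tested compounds plus 3 SD, cut at about 0.9% in these data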
DAX1 inh-2: inhibits human nuclear receptor DAX1. P51843. HEK293 Gal4-DAX1 luciferase reporter, luminescence. inhibition, % at 6.75 µM. actives 0.99% (n = 340,000). AID 504766;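 active = inhibition above the mean over all tested compounds plus 3 SD, cut at about 4.2% in these data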;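 note: inhibition shows as a rise in luminescence from relieved DAX1 repression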
Target sequence (P51843 207-470 limits assumed): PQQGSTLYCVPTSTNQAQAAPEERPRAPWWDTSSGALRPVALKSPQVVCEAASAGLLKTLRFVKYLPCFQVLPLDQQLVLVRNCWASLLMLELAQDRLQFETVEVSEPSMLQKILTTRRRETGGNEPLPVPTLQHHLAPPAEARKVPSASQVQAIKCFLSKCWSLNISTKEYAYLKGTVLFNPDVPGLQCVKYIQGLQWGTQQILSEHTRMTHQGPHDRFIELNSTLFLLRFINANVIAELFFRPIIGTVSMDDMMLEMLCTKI
hgDAF-12 ag: agonists of H. glycines DAF-12 nuclear receptor; activation, % at 6.8 µM; HEK293 GAL4-hgDAF12 UAS-luciferase reporter, agonist luminescence; normalized to butyrate control; actives 1.8% (n = 370,000);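 active = activation above a cutoff set at the mean of all screened compounds plus 3 SD, cut at about 10% in these data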
LXRb hcDAF ctr: LXR-beta agonism as hcDAF-12 counter-screen | shares compounds with hcDAF-12 act | HEK293 Gal4-LXR tk-luc reporter, luminescence, 24 h; normalized: DMSO 0%, positive control 100% | activation, % at 6.8 µM | 3,400 tested, under 10 active | AID 743027;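 active = mean percent activation of the reporter above a cutoff set as the average over tested compounds plus their standard deviation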
Target sequence (P55055 whole entry, looked up, the tested form may be a part): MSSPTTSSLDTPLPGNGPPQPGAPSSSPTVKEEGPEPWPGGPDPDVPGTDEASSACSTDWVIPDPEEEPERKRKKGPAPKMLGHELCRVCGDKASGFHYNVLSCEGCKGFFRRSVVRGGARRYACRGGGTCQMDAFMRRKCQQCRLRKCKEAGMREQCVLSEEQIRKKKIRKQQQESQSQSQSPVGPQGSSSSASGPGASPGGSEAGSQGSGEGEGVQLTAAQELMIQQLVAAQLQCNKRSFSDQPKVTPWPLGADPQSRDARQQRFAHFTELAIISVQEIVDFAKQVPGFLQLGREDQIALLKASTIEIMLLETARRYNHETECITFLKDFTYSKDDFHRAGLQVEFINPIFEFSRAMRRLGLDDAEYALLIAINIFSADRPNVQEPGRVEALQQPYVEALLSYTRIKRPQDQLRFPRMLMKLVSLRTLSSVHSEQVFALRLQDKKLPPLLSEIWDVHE
hcDAF12 conf: hcDAF-12 agonism, confirmation assay; shares compounds with hcDAF-12 act; HEK293 hcDAF-12 lit1-tk-luc reporter, luminescence; % of Δ7-dafachronic acid response; activation, % at 6.8 µM; actives 61% (n = 3,400);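 active = mean activation across triplicate tests above the threshold derived from the earlier primary screen, cut at about 5.5% in these data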
hgDAF12 conf: hgDAF-12 agonism, confirmation assay; actives 80% (n = 3,300); activation, % at 6.8 µM; HEK293 GAL4-hgDAF12 luciferase reporter, agonist mode; percent of butyrate response; shares compounds with hgDAF-12 ag;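 active = mean activation over triplicate wells above the hit cutoff derived from the earlier primary screen, cut at about 11% in these data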
LXRb DAF12 ctr: activates human LXR-beta, counter-screen for DAF-12 agonists; AID 743051; HEK293 Gal4-LXR luciferase reporter, 24 h; shares compounds with hgDAF-12 ag; activation, % at 6.8 µM; 3,300 tested, under 10 active;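 active = mean activation of the triplicate above a set limit carried over from the primary screen, none filed active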
Large screens that a line does not name were inactive (follow-up assays come after a bar, where shown).

COc1ccc(C(=O)Cn2c(=N)n(C)c3ccccc32)cc1	AHR act 76, hcDAF-12 act 14, ssDAF-12 act 1.7, DAX1 inh-2 4.5, hgDAF-12 ag 18 | LXRb hcDAF ctr inactive | hcDAF12 conf 9.1 | hgDAF12 conf 19 | LXRb DAF12 ctr inactive
O=C(CS(=O)(=O)c1ccccc1)N1CCc2ccccc21	hcDAF-12 act 13, ssDAF-12 act 1.9, hgDAF-12 ag 21 | LXRb hcDAF ctr inactive | hcDAF12 conf 9.1 | hgDAF12 conf 17 | LXRb DAF12 ctr inactive
CC(C)(C)OC(=O)C[C@@H]1C/C=C\C[C@H](CC(=O)N(CCO)Cc2ccccc2)C(=O)NC[C@H](c2ccccc2)OC1=O	none
COc1cccc(OCCn2cc(/C=N/NC(=O)c3ccncc3)c3ccccc32)c1	none
Cc1ccc(-c2nc(-c3nccc4ccccc34)oc2-c2ccccc2)cc1	hcDAF-12 act 7.7, hgDAF-12 ag 17 | LXRb hcDAF ctr inactive | hcDAF12 conf 9.5 | hgDAF12 conf 16 | LXRb DAF12 ctr inactive
CCC(Oc1ccc(C)cc1)C(=O)Nc1ccccc1C(=O)N1CCOCC1 (stereo not given)	none
O=C(Nc1ccc(-c2nc3ccccc3o2)cc1)C1CCCO1 (stereo not given)	hcDAF-12 act 9.7, ssDAF-12 act 1.1, hgDAF-12 ag 15 | LXRb hcDAF ctr inactive | hcDAF12 conf 7.6 | hgDAF12 conf 21 | LXRb DAF12 ctr inactive
COc1ccc(N=C2C(=Nc3ccc(OC)cc3)N(c3ccc(OC)cc3)C(=S)N2C(=O)c2ccc(OC)cc2)cc1	none
O=C(COc1cccc(F)c1)Nc1nc(-c2ccncc2)cs1	none
Cn1c(NC(=O)c2ccc(F)cc2)nc2ccccc21	hcDAF-12 act 14, ssDAF-12 act 1.9, hgDAF-12 ag 19 (no result: AHR act) | LXRb hcDAF ctr inactive | hcDAF12 conf 15 | hgDAF12 conf 21 | LXRb DAF12 ctr inactive
COC(=O)c1ccc2nc(-c3ccc(C)cc3)c(Cc3cccc(Cl)c3)n2c1	none (no result: AHR act, DAX1 inh-2)
CCOC(=O)CSc1nc2cc(C)cc(C)c2cc1C#N	none
COc1ccc(NS(=O)(=O)c2ccc3oc(=O)c4[nH]c(=O)c(=O)n(C)c4c3c2)cc1	none
CCOC(=O)N(C)C[C@H]1OCc2cnnn2CCCC(=O)N([C@H](C)CO)C[C@@H]1C	none (no result: AHR act, DAX1 inh-2)
Cc1csc(NC(=O)c2cnc3ccccc3n2)n1	AHR act 57, hcDAF-12 act 15, ssDAF-12 act 2.1, hgDAF-12 ag 16 | LXRb hcDAF ctr inactive | hcDAF12 conf 14 | hgDAF12 conf 18 | LXRb DAF12 ctr inactive
Cc1cc(NC(=O)c2c(Cl)c(C)nn2C)no1	none
O=C(CSc1ccccc1C(=O)O)NCC1CCCCC1	none
COc1ccc(NC(=S)Nc2cccc3ccccc23)cc1OC	none
O=C(CCc1nnc(CCc2c[nH]c3ccccc23)o1)NC1CCC1	hcDAF-12 act 7.6, ssDAF-12 act 1.1, hgDAF-12 ag 16 | LXRb hcDAF ctr inactive | hcDAF12 conf 6.2 | hgDAF12 conf 12 | LXRb DAF12 ctr inactive
COc1ccc(-c2csc3nc(C)nc(N4CCN(c5ccc(C(C)=O)cc5)CC4)c23)cc1OC	none
Cc1ccnc(NC(=O)c2ccc(Br)s2)c1	hcDAF-12 act 14, ssDAF-12 act 1.6, hgDAF-12 ag 20 | LXRb hcDAF ctr inactive | hcDAF12 conf 9.3 | hgDAF12 conf 17 | LXRb DAF12 ctr inactive
N/C(=N\OC(=O)c1ccc(Cl)cc1)c1ccc(Cl)cc1	none
COc1cc(/C=C2/C(=O)N(c3ccccc3)N=C2C)ccc1OS(=O)(=O)c1ccccc1	none (no result: hcDAF-12 act, DAX1 inh-1, ssDAF-12 act, DAX1 inh-2, hgDAF-12 ag)
CC(C)CC1C(=O)N(Cc2cn(CCC3OCCCO3)nn2)CCS(=O)(=O)N1Cc1ccc(-c2ccc(Cl)cc2)cc1 (stereo not given)	none (no result: AHR act)
Clc1ccccc1-c1nnc(-c2cccs2)o1	hcDAF-12 act 11, ssDAF-12 act 1.0, DAX1 inh-2 9.4, hgDAF-12 ag 20 | LXRb hcDAF ctr inactive | hcDAF12 conf 8.1 | hgDAF12 conf 24 | LXRb DAF12 ctr inactive
CCOc1cc(C2NN=C(c3ccccc3)S2)ccc1OCc1ccccc1Cl (stereo not given)	hcDAF-12 act 8.7, ssDAF-12 act 1.4, DAX1 inh-2 5.9, hgDAF-12 ag 16 | LXRb hcDAF ctr inactive | hcDAF12 conf 9.2 | hgDAF12 conf 16 | LXRb DAF12 ctr inactive
O=C(O)/C=C\C(=O)Nc1ccccc1C#Cc1ccc(Br)cc1	AHR act 69, hcDAF-12 act 16, DAX1 inh-1 3.8, ssDAF-12 act 2.1, hgDAF-12 ag 22 | LXRb hcDAF ctr inactive | hcDAF12 conf inactive | hgDAF12 conf 16 | LXRb DAF12 ctr inactive
CCOC(=O)c1c(C)oc2c1cc(O)c1ccccc12	hcDAF-12 act 13, ssDAF-12 act 3.1, hgDAF-12 ag 17 | LXRb hcDAF ctr inactive | hcDAF12 conf 13 | hgDAF12 conf 20 | LXRb DAF12 ctr inactive
C/C(=N\Nc1ccc(C(=O)O)cc1)c1ccc(Cl)s1	hcDAF-12 act 8.2, ssDAF-12 act 1.1, hgDAF-12 ag 16 | LXRb hcDAF ctr inactive | hcDAF12 conf 11 | hgDAF12 conf 20 | LXRb DAF12 ctr inactive
COc1ccc(C2=Nc3ccccc3N(C(=O)c3ccc4ncccc4c3)C2C(=O)NC2CCCC2)cc1 (stereo not given)	hcDAF-12 act 9.7, ssDAF-12 act 2.3, hgDAF-12 ag 18 (no result: AHR act, DAX1 inh-2) | LXRb hcDAF ctr inactive | hcDAF12 conf 10 | hgDAF12 conf 12 | LXRb DAF12 ctr inactive
O=C(O)C1Cc2[nH]cnc2C(c2cccc([N+](=O)[O-])c2)N1 (stereo not given)	none
Oc1[nH]c2ccccc2c1N=Nc1ccccc1F	AHR act 54, hcDAF-12 act 12, hgDAF-12 ag 16 | LXRb hcDAF ctr inactive | hcDAF12 conf 14 | hgDAF12 conf 21 | LXRb DAF12 ctr inactive
Cc1csc(NC(=O)c2ccc3ccccc3n2)n1	AHR act 74, hcDAF-12 act 21, ssDAF-12 act 4.1, hgDAF-12 ag 18 | LXRb hcDAF ctr inactive | hcDAF12 conf 16 | hgDAF12 conf 26 | LXRb DAF12 ctr inactive
CCOC(=O)c1[nH]c2ccc(OC)cc2c1NS(=O)(=O)c1ccc(OC)cc1OC	none
Cc1cc(=O)oc2c(C(=O)/C=C/c3ccccc3)c(O)ccc12	none
Cc1c(-c2nc(N)nc(Nc3ccccc3F)n2)oc2ccccc12	hcDAF-12 act 7.5, DAX1 inh-1 3.7, ssDAF-12 act 0.9, hgDAF-12 ag 14 | LXRb hcDAF ctr inactive | hcDAF12 conf 7.3 | hgDAF12 conf 18 | LXRb DAF12 ctr inactive

Screening data deposited in PubChem BioAssay by The Scripps Research Institute Molecular Screening Center.
